RE007 growth inh: less growth of the S. pombe RE007 Vpr strain. S. pombe RE007 Vpr strain, BacTiter-Glo ATP luminescence, 24 h. Potency, µM (highest dose often 92.2 µM), for inactives: top-dose activity change, negative = less growth, actives largely listed as inhibitors. 360,000 compounds, 0.21% hits; active means well fitted falling curve with a large enough effect; inconclusive means small, poorly fitted or top-dose-only effect; inactive means no such curve, though single readings can be large or run the other way; further: nearly all actives have a fitted effect of over 50% in size
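Fission yeast strain RE007, carrying one chromosomally integrated HIV-1 vpr copy, was seeded at OD 0.01 in PMG+AL medium with 23 nL pinned compound. After 24 h at 30 °C and 99% humidity, viability was read by BacTiter-Glo luminescence.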
TbPYK inhibitor: blocks Trypanosoma brucei pyruvate kinase; 410,000 compounds, 0.12% hits; AID 624173; Potency, µM (series often up to 76.8 µM), without a hit: at the highest dose activity, negative = inhibition, hits mostly inhibitors; Q57TT1; TbPYK enzyme, Kinase-Glo Plus ATP luminescence, 45 min; further: nearly all actives have a fitted effect of over 50% in size
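Activity of T. brucei pyruvate kinase was followed by Kinase-Glo Plus luminescence after the enzyme reacted 45 min at room temperature with 130 uM ADP (final) and substrate. Test compounds were added before ADP at multiple concentrations.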
LmPK inhibitor: LmPK (Leishmania mexicana) enzyme inhibition; purified LmPK, Kinase-Glo ATP luminescence, 1 h; Potency, µM (series often up to 57.5 µM), for the others: at the top dose activity change, negative = inhibition, most hits filed as inhibitors; 290,000 compounds, 0.37% hits
Target sequence (Q27686 whole entry, looked up): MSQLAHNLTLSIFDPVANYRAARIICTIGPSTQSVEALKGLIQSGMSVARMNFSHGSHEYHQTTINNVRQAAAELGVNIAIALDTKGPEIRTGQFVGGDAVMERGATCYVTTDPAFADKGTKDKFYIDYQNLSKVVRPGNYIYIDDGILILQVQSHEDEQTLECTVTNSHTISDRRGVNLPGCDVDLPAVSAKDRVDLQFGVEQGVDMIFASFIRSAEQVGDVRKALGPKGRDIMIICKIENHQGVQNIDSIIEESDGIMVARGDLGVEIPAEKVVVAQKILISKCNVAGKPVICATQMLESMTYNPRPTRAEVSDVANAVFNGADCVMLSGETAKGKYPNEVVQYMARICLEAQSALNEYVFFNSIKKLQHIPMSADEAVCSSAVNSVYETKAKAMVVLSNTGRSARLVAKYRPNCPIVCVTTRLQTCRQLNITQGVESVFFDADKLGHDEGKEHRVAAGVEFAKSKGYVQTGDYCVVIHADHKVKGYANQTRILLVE
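Screened at intermediate enzyme activity to detect both inhibitors and activators: LmPK at 0.1 nM, with a 0.5 nM enzyme column as activation reference. PEP 0.5 mM, ADP 0.1 mM; ATP detected by luminescence after 1 h.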
AMA1-RON2 inh: inhibitors of Plasmodium falciparum AMA1-RON2 interaction; AlphaScreen AMA1-biotinylated RON2 peptide binding; 360,000 compounds, 0.2% hits; Potency, µM (highest dose often 58.2 µM), for inactives: at the top dose activity change, negative = inhibition, most hits filed as inhibitors;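 further: 0% = vehicle wells and -100% = peptide control; nearly all actives have a fitted effect of over 45% in size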
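AMA1 (3D7) with his tag at 25 nM final met compounds first, then biotinylated RON2 peptide at 25 nM; detection used donor plus acceptor beads, 10 µg/mL apiece, read by AlphaScreen after 30 min at room temperature.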
The depositor's hits bear a star; ? = inconclusive; . = no result shown; [ ] = dose if it differs, or a comment. Shown are actives, neighbours in structure and some others; about 0.68% of the full set was active somewhere. Unless noted, the call rests on the fitted dose curve; in most records, active means well fitted curve in the direction sought with a large enough effect; inconclusive means small, poorly fitted or top-dose-only effect, or another doubt; inactive means no such curve, though single readings can be large; an effect the other way counts as inactive or inconclusive. Unless noted, on the % scale 0 is the no-effect control and ±100 the full control effect; potency means the concentration at half of the fitted maximal effect.

SMILES | RE007 growth inh | TbPYK inhibitor | LmPK inhibitor | AMA1-RON2 inh
Cc1cc(C)nc(SC2=CS(=O)(=O)c3ccccc32)n1 | 14.3% | 1.1% | 4.0% | 8.0%
CC(=O)Nc1ccc(S(=O)(=O)Nc2ccc([N+](=O)[O-])cc2)cc1 | . | 0.1% | . | .
CCOC(=O)c1ccc(N2C(=O)CC(N3CCC(Nc4ccc(F)cc4)CC3)C2=O)cc1 (stereo not given) | 7.94µM* | -7.1% | 2.7% | 5.7%
C/C(=N\NC(=O)c1ccncc1)c1cccs1 | -3.5% | -5.3% | -10.5% | 22.3%
Cn1c(=O)c2c(nc(SCC(=O)O)n2Cc2cc3c(cc2Cl)OCO3)n(C)c1=O | 2.4% | 25.1µM* | -7.9% | -4.0%
Cc1occc1C(=O)N/N=C/c1ccc(Br)s1 | ? | -0.8% | 25.1µM* | -8.0%
O=C(CCc1c[nH]c2ccccc12)NN1C(=O)NC2(CCCCC2)C1=O | -5.4% | -0.4% | . | 0.0%
COc1ccccc1N1CCN(/N=C\c2sccc2C)CC1 | -16.1% | -1.1% | -4.6% | 12.6µM*
N#Cc1ccc(/C=C/C(=O)c2ccco2)cc1 | 17.8µM* | -3.1% | 1.5% | 4.8%
COc1cccc(/C=C/C(=O)OCC(=O)NC2CCCCCC2)c1 | 16.5% | -1.5% | . | 7.3%
O=C(C1CCCN(C2CC(=O)N(c3ccc(Cl)cc3)C2=O)C1)N1CCCC1 (stereo not given) | 5.62µM* | 2.7% | 2.5% | 17.9%
O=C(Cn1cc(C(=O)C(F)(F)F)c2ccccc21)N1CCCCCC1 | . | -3.4% | . | .
Nc1c(C(=O)NCC2CCCO2)sc2nc3c(c(-c4ccco4)c12)CC/C3=C\c1ccco1 (stereo not given) | -2.1% | -6.3% | -4.7% | 8.91µM*
Cc1cccc(N=Nc2ccc(N(C)C)cc2)c1 | -15.6% | 1.2% | 0.5% | 15.8µM*
CCN(CC)CCC(c1cc(OC)c(OC)c(OC)c1)c1c(OC)cc(OC)c2c(C)cc(=O)oc12 (stereo not given) | -11.4% | 1.3% | 4.3% | -2.3%
CCCN1CCCc2cc(CN(CCCN3CCOCC3)C(=O)Nc3ccc(OCC)cc3)ccc21 | -6.3% | -7.9% | 8.0% | 26.7µM*
C/C(=N\NC(=O)c1csc(C)c1C)c1ccco1 | 3.3% | -22.9% | 14.1µM* | 26.8%
Cc1nc(/C(N)=N/OC(=O)c2ccccc2Cl)c(C(F)(F)F)o1 | -7.6% | -21.0% | 12.6µM* | 10.0%
COc1ccc(N=c2ssnc2Cl)cc1 | ? | -17.6% | -8.4% | 2.9%
COc1ccc(C(=O)NNC(=S)NC(=O)/C=C/c2cccs2)cc1 | -12.1% | -9.7% | 25.1µM* | 35.7%
O=C(Nc1ccccc1)C(=O)Nc1cccnc1 | -19.3% | -16.2% | 14.1µM* | -5.9%
O=C(O)CCS(=O)(=O)c1cccc2cccnc12 | 2.0% | -8.5% | 0.3% | -15.1%
COc1ccc(C(=O)Nc2nncs2)cc1S(=O)(=O)N1CCOCC1 | -11.0% | 3.8% | 1.2% | 23.4%
Cc1cc(C(=O)N/N=C/c2cc([N+](=O)[O-])ccc2O)c2ccccc2n1 | 0.8% | 1.8% | -4.2% | ?
CC1(C)C(=O)NCCN1C(=O)CC1C(=O)NCCN1CC(c1ccccc1)c1ccccc1 (stereo not given) | -0.5% | 0.8% | 0.7% | 12.2%
SMILES | RE007 growth inh | TbPYK inhibitor | LmPK inhibitor | AMA1-RON2 inh
CCOC(=O)CC(S(=O)(=O)c1ccccc1)S(=O)(=O)c1ccccc1 | 2µM* | -4.7% | . | 19.0%
COc1ccc(OC)c(Nc2nc(=O)c3cccnc3s2)c1 | -2.7% | 35.5µM* | 2.5% | -10.2%
Cc1ccc(C(=O)O/N=C(\N)c2ccccn2)cc1 | ? | ? | 14.1µM* | 41.9%
CCOC(=O)c1ccc(S(=O)(=O)NCC(c2ccc(N(C)C)cc2)c2c[nH]c3ccccc23)cc1 (stereo not given) | -16.5% | -17.8% | 4.7% | 14.1µM*
COc1ccccc1N1CCN(/N=C\c2ccccc2)CC1 | 2.8% | 4.8% | 20.8% | -12.0%
OC(COCc1ccccc1)CN1CCN(Cc2ccc3c(c2)OCO3)CC1 (stereo not given) | 7.5% | 0.2% | 0.3% | -3.6%
COC(=O)C(C(=O)Nc1ccccc1C)C1CCCCCC1 (stereo not given) | -18.7% | 0.0% | 1.4% | 11.7%
CC1=C(CC(=O)c2ccc(Cl)cc2)C(=O)c2ccccc2C1=O | -20.8% | -3.0% | 2.3% | 11.9µM*
C=C(C)C1CC=C(C)/C(=N\NC(=O)CNc2cccc3ccccc23)C1 (stereo not given) | -1.9% | 3.3% | -3.2% | 11.5%
Cc1ccc(C(=O)O/N=C(\N)c2ccccn2)cc1C | -25.0% | ? | ? | 49.6%
CC(/C=N/N1CCN(c2ccccc2)CC1)=C\c1ccco1 | -23.5% | ? | 12.6µM* | -24.2%

Assay outcomes from PubChem.
